# The panel holds about 79,000 compounds, 15% with a hit somewhere; the sample as a whole holds those more often. A number with no mark means an inactive call. Active and inactive are the calls of the source. Cut-off read from the data, not from the text of the source: active = growth inhibition above about 70%; inactive = the rest.
# Tests used:
# [1] = NCI Yeast Anticancer Drug Screen. Data for the rad50 strain (AID 155);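 note: 0% = growth of vehicle-only cultures of the same strain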; conditions: S. cerevisiae rad50 strain growth inhibition, active compounds read high
# Outline: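 DNA repair mutant yeast, compound exposure, growth read-out; inhibition is taken relative to vehicle.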
# [2] = NCI Yeast Anticancer Drug Screen. Data for the mec2-1 strain (AID 157); conditions: S. cerevisiae mec2-1 strain, active compounds read high
# Outline: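 Test agents were screened against the mec2-1 yeast strain, with defined DNA repair or cell cycle alteration. Growth was scored as inhibition against vehicle-only controls.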
# [3] = NCI Yeast Anticancer Drug Screen. Data for the sgs1 mgt1 strain (AID 161);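 note: 0% = growth of cultures given vehicle only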; conditions: S. cerevisiae sgs1 mgt1 strain, active compounds read high
# Outline: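 Genetically altered yeast, compound exposure, growth inhibition relative to vehicle.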
# [4] = NCI Yeast Anticancer Drug Screen. Data for the cln2 rad14 strain (AID 165);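 note: 0% = growth equal to vehicle treated cultures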; conditions: S. cerevisiae cln2 rad14 strain, active compounds read high
# Outline: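 Growth of compound-exposed yeast (cln2 rad14 genotype) measured and expressed as inhibition relative to vehicle.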
# [5] = NCI Yeast Anticancer Drug Screen. Data for the bub3 strain (AID 167); conditions: S. cerevisiae bub3 mutant strain, active compounds read high
# Outline: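 In this screen, a yeast mutant lacking normal mitotic checkpoint function is challenged with compound. Relative growth versus vehicle gives the inhibition value.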
# [6] = NCI Yeast Anticancer Drug Screen. Data for the mlh1 rad18 strain (AID 175); conditions: S. cerevisiae mlh1 rad18 strain growth inhibition, active compounds read high
# Outline: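 In this whole-cell yeast screen, a strain with altered DNA damage repair is challenged with compound, and its growth is measured against matched vehicle-treated controls.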
# [7] = at 5.0 µM (retest, dose inferred, filed as 0.5)
# [8] = at 50.0 µM (retest, dose inferred, filed as 5.0)
SMILES,"growth inhibition [1, 7]","growth inhibition [1, 8]",growth inhibition ([1]; at 50.0 µM),"growth inhibition [2, 7]","growth inhibition [2, 8]",growth inhibition ([2]; at 50.0 µM),"growth inhibition [3, 7]","growth inhibition [3, 8]",growth inhibition ([3]; at 50.0 µM),"growth inhibition [4, 7]","growth inhibition [4, 8]",growth inhibition ([4]; at 50.0 µM),"growth inhibition [5, 7]","growth inhibition [5, 8]",growth inhibition ([5]; at 50.0 µM),"growth inhibition [6, 7]","growth inhibition [6, 8]",growth inhibition ([6]; at 50.0 µM)
Cc1cc(N=Nc2ccccc2)ccc1O,-13%,99% (active),99.4% (active),-11%,100% (active),99.5% (active),-2%,100% (active),99.5% (active),-31%,99% (active),99.3% (active),6%,99% (active),99.3% (active),-8%,99% (active),99.3% (active)
C#CC(=O)OCC#CCOC(=O)C#C,3%,77% (active),97.5% (active),0%,95% (active),98.5% (active),-9%,83% (active),78.2% (active),-7%,15%,49.2%,1%,76% (active),92.2% (active),5%,96% (active),96% (active)
CCN(CC)CCNc1cc(C)nc2c1ccc1c2ccc2c(NCCN(CC)CC)cc(C)nc21,-3%,96% (active),62.3%,18%,98% (active),98% (active),-3%,96% (active),54.5%,-16%,95% (active),93% (active),-2%,90% (active),96% (active),-3%,97% (active),96.4% (active)
c1cnc2ccc3c4cccnc4ccc3c2c1,12%,95% (active),96.8% (active),0%,75% (active),75% (active),7%,81% (active),61.3%,-17%,67%,59.5%,2%,66%,75.8% (active),1%,89% (active),80.4% (active)
COc1ccnc(-c2cc(OC)cc(/C(N)=N/O)n2)c1,2%,59%,96.8% (active),-4%,83% (active),93.1% (active),-2%,63%,96% (active),-5%,62%,93.8% (active),-3%,54%,88.7% (active),-4%,77% (active),96.8% (active)
N#COc1ccc(Oc2ccc(OC#N)cc2)cc1,-4%,-3%,-12.9%,-30%,14%,-22.8%,26%,-3%,90.2% (active),-2%,29%,25.8%,-5%,46%,40%,-12%,-15%,25.3%
O=C(O)/C=C/C(=O)Nc1cc2c(cc1Br)-c1ccccc1C2Br (configuration not stated),8%,77% (active),9.15%,1%,38%,40.9%,3%,69%,7.45%,-1%,27%,38.1%,-12%,71% (active),-3.8%,4%,81% (active),11.2%
CCOC(=O)C1CCN(Cc2ccccc2)CC1=O (configuration not stated),61%,89% (active),90% (active),61%,92% (active),91.3% (active),68%,99% (active),92.4% (active),49%,100% (active),90.2% (active),81% (active),98% (active),90.7% (active),49%,87% (active),90.8% (active)
CN(C)CC1CCc2ccc3ccccc3c2C1=O (configuration not stated),9%,34%,25.9%,-13%,27%,31.6%,16%,48%,56.4%,6%,29%,7.95%,10%,63%,48.8%,29%,65%,15.4%

# From PubChem BioAssay (NCI)
